Holding throughout (conditions): mRNA level, 48 h; actives raise or lower the signal
Read-out in experiment [1]: Insulin Like Growth Factor 1 (IGF1), IGF1 (gene 3479)
The experiment is described as follows: LTEA_HepaRG_IGF1: Life Technologies and Expression Analysis (LTEA) Assay for Insulin Like Growth Factor 1 (IGF1) using HepaRG (AID 2283506). The essentials: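 Differentiated human HepaRG cells were dosed for 48 h in serum-free induction medium with 0.5% DMSO, eight half-log concentrations up to 100 uM, in duplicate. IGF1 mRNA was quantified by qRT-PCR normalized to ACTB, GAPDH, POLR2A; bidirectional fitting versus DMSO.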

Read-out in experiment [2]: Intercellular Adhesion Molecule 1 (ICAM1), ICAM1 (gene 3383)
As to the kind of experiment: LTEA_HepaRG_ICAM1: Life Technologies and Expression Analysis (LTEA) Assay for Intercellular Adhesion Molecule 1 (ICAM1) using HepaRG (AID 2283507). The essentials:
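Differentiated HepaRG cells in serum-free induction medium were exposed in duplicate for 48 h to eight half-log concentrations up to 100 uM in 0.5% DMSO. Transcript levels were measured by qRT-PCR normalized to ACTB, GAPDH and POLR2A; bidirectional fits relative to DMSO.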

Read-out in experiment [3]: Insulin-like growth factor-binding protein 1 (IGFBP1), IGFBP1 (gene 3484)
As to the kind of experiment: LTEA_HepaRG_IGFBP1: Life Technologies and Expression Analysis (LTEA) Assay for Insulin-like growth factor-binding protein 1 (IGFBP1) using HepaRG (AID 2283508). In outline:
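Differentiated human HepaRG cells in serum-free induction medium were exposed in duplicate for 48 h to eight concentrations, top 100 uM with half-log dilutions, in 0.5% DMSO. Transcript levels came from qRT-PCR normalised to ACTB, GAPDH and POLR2A, fitted bidirectionally against DMSO.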

Read-out in experiment [4]: Interleukin 6 (IL6), IL6 (gene 3569)
The experiment is described as follows: LTEA_HepaRG_IL6: Life Technologies and Expression Analysis (LTEA) Assay for Interleukin 6 (IL6) using HepaRG (AID 2283509). The essentials: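 Differentiated human HepaRG cells, plated 48 h then switched to serum-free induction medium, were exposed in duplicate for 48 h to eight half-log concentrations up to 100 uM in 0.5% DMSO. IL6 mRNA measured by qRT-PCR, normalized to ACTB/GAPDH/POLR2A.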

Read-out in experiment [5]: Interleukin 6 Receptor (IL6R), IL6R (gene 3570)
The experiment is described as follows: LTEA_HepaRG_IL6R: Life Technologies and Expression Analysis (LTEA) Assay for Interleukin 6 Receptor (IL6R) using HepaRG (AID 2283510).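 On AC50: TaqMan qRT-PCR signal normalized to ACTB GAPDH and POLR2A housekeeping genes.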 In outline: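 Differentiated human HepaRG cells, plated 48 h then switched to serum-free induction medium, were dosed in duplicate for 48 h at eight half-log concentrations up to 100 uM in 0.5% DMSO. IL6R mRNA quantified by qRT-PCR, normalized to ACTB/GAPDH/POLR2A; bidirectional fit versus DMSO.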

Read-out in experiment [6]: Keratin 19 (KRT19), KRT19 (gene 3880)
The experiment is described as follows: LTEA_HepaRG_KRT19: Life Technologies and Expression Analysis (LTEA) Assay for Keratin 19 (KRT19) using HepaRG (AID 2283512). The essentials: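 Differentiated human HepaRG cells, plated 48 h, were exposed in duplicate for 48 h in serum-free induction medium to eight half-log concentrations up to 100 uM in 0.5% DMSO. KRT19 mRNA was quantified by qRT-PCR, normalized to ACTB, GAPDH and POLR2A, and fitted bidirectionally versus DMSO.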

Read-out in experiment [7]: JUN Transcription Factor, JUN (gene 3725)
The experiment is described as follows: LTEA_HepaRG_JUN: Life Technologies and Expression Analysis (LTEA) Assay for JUN Transcription Factor using HepaRG (AID 2283513). In outline:
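Differentiated HepaRG cells were exposed to chemicals for 48 h in serum-free induction medium, 8 concentrations from 100 uM in half-log steps, 0.5% DMSO vehicle, in duplicate. JUN mRNA was quantified by TaqMan qRT-PCR, normalized to ACTB, GAPDH, POLR2A.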

Read-out in experiment [8]: Lipase C (LIPC), LIPC (gene 3990)
The experiment is described as follows: LTEA_HepaRG_LIPC: Life Technologies and Expression Analysis (LTEA) Assay for Lipase C (LIPC) using HepaRG (AID 2283514). The essentials: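 Differentiated human HepaRG cells in serum-free induction medium were exposed in duplicate for 48 h to eight concentrations (top 100 uM, half-log steps, 0.5% DMSO). LIPC mRNA was quantified by TaqMan qRT-PCR, normalized to ACTB, GAPDH and POLR2A, with bidirectional fitting versus DMSO.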

Read-out in experiment [9]: Lipoprotein lipase (LPL), LPL (gene 4023)
The experiment is described as follows: LTEA_HepaRG_LPL: Life Technologies and Expression Analysis (LTEA) Assay for Lipoprotein lipase (LPL) using HepaRG (AID 2283515). The essentials: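 Differentiated human HepaRG cells in serum-free induction medium were exposed in duplicate for 48 h to eight half-log concentrations (top 100 uM) in 0.5% DMSO. LPL mRNA was quantified by TaqMan qRT-PCR, normalized to ACTB, GAPDH and POLR2A.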

Read-out in experiment [10]: MicroRNA 122 (MIR122), gene 406906
The experiment is described as follows: LTEA_HepaRG_MIR122: Life Technologies and Expression Analysis (LTEA) Assay for MicroRNA 122 (MIR122) using HepaRG (AID 2283516). Further: the transcript read is the microRNA miR-122. In outline:
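Differentiated human HepaRG cells were exposed 48 h in serum-free induction medium to eight half-log concentrations (top 100 uM, 0.5% DMSO). Transcript level was measured by TaqMan qRT-PCR, normalized to ACTB, GAPDH and POLR2A, and fitted bidirectionally versus DMSO.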

Read-out in experiment [11]: matrix metalloproteinase-10 (MMP10), MMP10 (gene 4319)
The experiment is described as follows: LTEA_HepaRG_MMP10: Life Technologies and Expression Analysis (LTEA) Assay for matrix metalloproteinase-10 (MMP10) using HepaRG (AID 2283517). The essentials: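 HepaRG, collagen I, ~100,000 cells/well; serum-free induction medium; 48 h exposure, duplicate, 8-pt half-log to 100 uM, 0.5% DMSO. Readout: TaqMan qRT-PCR, normalized to ACTB/GAPDH/POLR2A; bidirectional fit vs DMSO.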

Read-out in a further experiment: MYC, MYC (gene 4609)
The experiment is described as follows: LTEA_HepaRG_MYC: Life Technologies and Expression Analysis (LTEA) Assay for MYC using HepaRG (AID 2283518). The essentials:
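Differentiated human HepaRG cells, plated 48 h then switched to serum-free induction medium, were exposed in duplicate for 48 h to 8-point half-log series up to 100 uM in 0.5% DMSO. MYC mRNA measured by qRT-PCR, normalized to ACTB/GAPDH/POLR2A.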

Read-out in experiment [12]: Paternally Expressed 10 (PEG10), PEG10 (gene 23089)
The experiment is described as follows: LTEA_HepaRG_PEG10: Life Technologies and Expression Analysis (LTEA) Assay for Paternally Expressed 10 (PEG10) using HepaRG (AID 2283520). In outline: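 Differentiated HepaRG cells, plated 48 h then switched to serum-free induction medium, were exposed in duplicate for 48 h to eight half-log concentrations topping at 100 uM in 0.5% DMSO. PEG10 mRNA was quantified by TaqMan qRT-PCR, normalised to ACTB, GAPDH and POLR2A.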

Read-out in experiment [13]: Nuclear factor NF-kappa-B p105 subunit (Homo sapiens) (UniProt P19838)
As to the kind of experiment: LTEA_HepaRG_NFKB1: Life Technologies and Expression Analysis (LTEA) Assay for Nuclear Factor Kappa B Subunit 1 (NFKB1) using HepaRG (AID 2283521).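 Further: TaqMan qRT-PCR transcript normalised to ACTB GAPDH and POLR2A housekeeping genes.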 In outline:
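NFKB1 transcript was measured by TaqMan qRT-PCR on Fluidigm arrays, normalised to three housekeeping genes and fitted in both directions against 0.5% DMSO. HepaRG cells were dosed in duplicate for 48 h in serum-free induction medium, eight half-log steps from 100 uM.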

Read-out in experiment [14]: Protein phosphatase 2A (PPP2R4), PTPA (gene 5524)
The experiment is described as follows: LTEA_HepaRG_PPP2R4: Life Technologies and Expression Analysis (LTEA) Assay for Protein phosphatase 2A (PPP2R4) using HepaRG (AID 2283522). In outline: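 Differentiated HepaRG cells in serum-free induction medium were exposed in duplicate for 48 h to eight concentrations, top 100 uM with half-log dilutions, in 0.5% DMSO. PPP2R4 mRNA was quantified by TaqMan qRT-PCR, normalized to ACTB, GAPDH and POLR2A.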

Read-out in experiment [15]: Phosphatase and tensin (PTEN), PTEN (gene 5728)
As to the kind of experiment: LTEA_HepaRG_PTEN: Life Technologies and Expression Analysis (LTEA) Assay for Phosphatase and tensin (PTEN) using HepaRG (AID 2283523). The essentials:
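Differentiated human HepaRG cells, plated 48 h then switched to serum-free induction medium, were exposed in duplicate for 48 h to eight half-log concentrations up to 100 uM in 0.5% DMSO. PTEN mRNA measured by TaqMan qRT-PCR, normalized to ACTB/GAPDH/POLR2A, bidirectional fit versus DMSO.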

Read-out in experiment [16]: solute carrier (SLC22A1), SLC22A1 (gene 6580)
As to the kind of experiment: LTEA_HepaRG_SLC22A1: Life Technologies and Expression Analysis (LTEA) Assay for solute carrier (SLC22A1) using HepaRG (AID 2283524). The essentials: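 Human HepaRG cells were plated 48 h, switched to serum-free induction medium, then exposed in duplicate for 48 h to 8-point half-log series from 100 uM in 0.5% DMSO. SLC22A1 mRNA measured by qRT-PCR, normalized to ACTB/GAPDH/POLR2A, fitted bidirectionally versus DMSO.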

Read-out in experiment [17]: Pyruvate Dehydrogenase Kinase 4 (PDK4), PDK4 (gene 5166)
As to the kind of experiment: LTEA_HepaRG_PDK4: Life Technologies and Expression Analysis (LTEA) Assay for Pyruvate Dehydrogenase Kinase 4 (PDK4) using HepaRG (AID 2283525). The essentials: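 Differentiated human HepaRG cells, pre-cultured 48 h, were exposed in duplicate for 48 h in serum-free induction medium to eight half-log concentrations up to 100 uM in 0.5% DMSO. PDK4 mRNA was quantified by qRT-PCR, normalized to ACTB, GAPDH and POLR2A, bidirectional fitting versus DMSO.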

Read-out in experiment [18]: matrix metalloproteinase-3 (MMP3), MMP3 (gene 4314)
The experiment is described as follows: LTEA_HepaRG_MMP3: Life Technologies and Expression Analysis (LTEA) Assay for matrix metalloproteinase-3 (MMP3) using HepaRG (AID 2283519). The essentials:
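Differentiated human HepaRG cells, plated 48 h on collagen I, were exposed in duplicate for 48 h in serum-free induction medium to eight half-log concentrations up to 100 uM in 0.5% DMSO. MMP3 mRNA was quantified by TaqMan qRT-PCR, normalised to ACTB, GAPDH and POLR2A.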

Active and inactive are the calls of the source. How the source made its calls: active means hit-call score of the fitted dose curve at least 0.9, where 1 is the maximum; inactive means score below 0.9.

Chain of Nuclear factor NF-kappa-B p105 subunit (Homo sapiens) (P19838 whole entry, looked up): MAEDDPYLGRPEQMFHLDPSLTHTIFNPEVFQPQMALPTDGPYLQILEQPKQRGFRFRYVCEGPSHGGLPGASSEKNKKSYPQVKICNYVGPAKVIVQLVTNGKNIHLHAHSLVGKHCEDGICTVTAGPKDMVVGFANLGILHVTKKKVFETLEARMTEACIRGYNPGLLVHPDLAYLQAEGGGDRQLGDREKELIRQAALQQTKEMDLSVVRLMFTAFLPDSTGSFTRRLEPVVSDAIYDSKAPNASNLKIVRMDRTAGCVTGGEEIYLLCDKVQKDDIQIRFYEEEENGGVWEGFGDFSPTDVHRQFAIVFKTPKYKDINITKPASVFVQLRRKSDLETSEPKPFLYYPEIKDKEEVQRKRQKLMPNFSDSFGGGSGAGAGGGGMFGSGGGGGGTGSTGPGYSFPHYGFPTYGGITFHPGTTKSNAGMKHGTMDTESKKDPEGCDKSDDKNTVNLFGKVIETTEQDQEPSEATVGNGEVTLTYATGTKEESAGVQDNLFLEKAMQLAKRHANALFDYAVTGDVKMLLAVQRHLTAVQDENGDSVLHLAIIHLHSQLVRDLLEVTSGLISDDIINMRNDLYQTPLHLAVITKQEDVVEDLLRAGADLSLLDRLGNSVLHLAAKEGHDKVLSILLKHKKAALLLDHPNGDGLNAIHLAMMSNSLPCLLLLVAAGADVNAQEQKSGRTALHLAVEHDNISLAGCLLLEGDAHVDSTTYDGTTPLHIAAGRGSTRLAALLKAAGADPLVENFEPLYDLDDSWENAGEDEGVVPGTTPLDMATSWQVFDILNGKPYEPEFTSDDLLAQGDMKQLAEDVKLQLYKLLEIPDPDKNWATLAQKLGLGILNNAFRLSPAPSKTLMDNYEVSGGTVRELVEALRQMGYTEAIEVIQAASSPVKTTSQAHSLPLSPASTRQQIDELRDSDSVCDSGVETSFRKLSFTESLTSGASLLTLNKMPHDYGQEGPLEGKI

`CN1CCN(Cc2cc(-c3ccc4[nH]c(=O)oc4c3)co2)[C@@H](c2ccc(F)cc2)C1`: the outcome in experiment [1], in [2], in experiment [3], in experiment [5], in experiment [7] and in experiment [8] was inactive. The outcome in [9] is “inactive”; in experiment [10] it was “inactive”; in [11] it was “inactive”; with MYC, MYC (gene 4609), “inactive”; in [13], “inactive”; in experiment [14], “inactive”. Also, in experiment [15], the compound was classed as inactive. For the same compound, the AC50 in [4] is 50 µM (active); in experiment [6], 23.9 µM (active); in [12], 82.7 µM (active); in [16] it was 50 µM (active); in experiment [17] it was 88.5 µM (active).
As for `O=c1c(O)c(-c2ccc(O)c(O)c2)oc2cc(O)cc(O)c12`, the call in [2], in [3], in [4], in [5], in experiment [6] and in experiment [7] was inactive. Moreover, the outcome in experiment [9] was “inactive”; in experiment [10], “inactive”; in experiment [11], “inactive”; with MYC, MYC (gene 4609), “inactive”; in experiment [18], “inactive”; in experiment [12] it was “inactive”. Moreover, the outcome in [13], in experiment [14], in [15], in experiment [16] and in experiment [17] was inactive. For the same compound, in [8], the AC50 was 80.5 µM (active).
Regarding `CCOc1ccc2c(c1)C(C)=CC(C)(C)N2`, the AC50 in experiment [1] was 12.7 µM (active); in experiment [3] it was 50 µM (active); in [5], 76.9 µM (active); in [9], 50 µM (active); in experiment [12], 31.8 µM (active); in [14], 50 µM (active). Also, the compound was classed as inactive in [2], in experiment [4], in experiment [6], in [7], in experiment [8] and in [10]. For the same compound, the outcome was “inactive” in experiment [11]; “inactive” with MYC, MYC (gene 4609); “inactive” in experiment [18]; “inactive” in experiment [15]; “inactive” in experiment [16]; “inactive” in experiment [17].
As to `O=[N+]([O-])C(CO)(CO)CO`, the result in experiment [1], in experiment [2], in [3], in [4], in experiment [5] and in [6] was inactive. Besides, the outcome in [7] is “inactive”; in [8], “inactive”; in experiment [9], “inactive”; in experiment [10] it was “inactive”; in [11], “inactive”; with MYC, MYC (gene 4609), “inactive”. The compound was called inactive in [12], in [13], in experiment [14], in [15], in experiment [16] and in experiment [17].

Broadly, the AC50 is the concentration giving half of the maximal activity seen.

The values above are taken from PubChem BioAssay (EPA / NIEHS).
